Measurements published in PubChem BioAssay AID1259341 (Broad Institute, 2017).
Calls of active or inactive are those of the source.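 The calls were made as follows: active = activity change under -35% in any replicate well, with more than 20 beads read in that well; inactive = the rest.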

Each compound was assayed against Caspase recruitment domain-containing protein 9 (Homo sapiens) + E3 ubiquitin-protein ligase TRIM62 (Homo sapiens) (UniProt Q9H257+Q9BVG3) (assay: disruptors of CARD9-TRIM62 binding, primary screen, cell lysate, HEK293FT lysates, Luminex bead ELISA (AID 1259341;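 also: PE anti-Flag signal of Flag-CARD9 captured by myc-TRIM62 beads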)). Details: PE fluorescence, stronger effect = lower value, concentration not given here.
Sequence of Caspase recruitment domain-containing protein 9 (Homo sapiens) + E3 ubiquitin-protein ligase TRIM62 (Homo sapiens) (Q9BVG3 whole entry, looked up, the tested form may be a part): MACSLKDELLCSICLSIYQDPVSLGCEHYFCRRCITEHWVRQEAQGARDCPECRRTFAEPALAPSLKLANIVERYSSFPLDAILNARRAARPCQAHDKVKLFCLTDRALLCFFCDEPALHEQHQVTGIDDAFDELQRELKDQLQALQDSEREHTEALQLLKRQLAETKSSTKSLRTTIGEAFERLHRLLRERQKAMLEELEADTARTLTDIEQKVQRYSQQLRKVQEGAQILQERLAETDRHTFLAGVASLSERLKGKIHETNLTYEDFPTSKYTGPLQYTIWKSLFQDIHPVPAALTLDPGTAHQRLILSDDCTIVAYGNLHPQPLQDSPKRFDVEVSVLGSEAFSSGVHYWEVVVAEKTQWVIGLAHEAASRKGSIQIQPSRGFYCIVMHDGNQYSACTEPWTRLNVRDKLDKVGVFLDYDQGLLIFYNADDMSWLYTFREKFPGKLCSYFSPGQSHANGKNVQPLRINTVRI
Sequence of Caspase recruitment domain-containing protein 9 (Homo sapiens) + E3 ubiquitin-protein ligase TRIM62 (Homo sapiens) (Q9H257 whole entry, looked up, the tested form may be a part): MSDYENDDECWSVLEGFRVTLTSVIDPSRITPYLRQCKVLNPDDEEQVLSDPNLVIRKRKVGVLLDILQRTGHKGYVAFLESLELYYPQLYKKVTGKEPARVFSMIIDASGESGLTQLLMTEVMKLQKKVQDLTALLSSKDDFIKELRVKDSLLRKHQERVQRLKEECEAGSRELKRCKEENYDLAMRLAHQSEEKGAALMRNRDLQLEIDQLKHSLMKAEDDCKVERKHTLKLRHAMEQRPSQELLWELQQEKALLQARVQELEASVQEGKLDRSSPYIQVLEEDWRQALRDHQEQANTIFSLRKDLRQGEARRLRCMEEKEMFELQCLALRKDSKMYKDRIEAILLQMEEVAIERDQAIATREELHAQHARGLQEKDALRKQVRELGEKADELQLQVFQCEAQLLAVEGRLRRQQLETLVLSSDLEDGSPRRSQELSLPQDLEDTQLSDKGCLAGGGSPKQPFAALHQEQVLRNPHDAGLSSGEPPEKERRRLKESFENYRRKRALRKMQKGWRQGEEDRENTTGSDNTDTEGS

Activity change, negative = inhibition, active:
NC(=O)C1(N2CCCCC2)CCN(c2ccc(NC(=O)c3cccc(Cl)c3)cc2C(=O)O)CC1 -49%

Activity change, negative = inhibition, inactive:
CCCN1CCCn2nc(CNC(=O)[C@@H](N)Cc3ccc(O)cc3)cc2C1 -26.6%, Cc1ccc(S(=O)(=O)Nc2ccc3c(c2)C(=O)N([C@H](C)CO)C[C@H](C)[C@@H](CN(C)C(=O)C2CCCCC2)OCCCC[C@H](C)O3)cc1 6.06%, N#Cc1c2c(c(NCc3ccco3)n3c1nc1ccccc13)CCC2 5.44%, c1cn(CCc2noc(C3CCCC3)n2)c(-c2cc3n(n2)CCCNC3)n1 -12.3%, O=c1oc(/C=C/c2ccc([N+](=O)[O-])s2)nc2ccccc12 -7%, COc1ccc(NC(=O)CN(C)C(=O)c2cc(-c3ccco3)nc3ccccc23)cc1 -8.21%, COCCCNC(=O)C1CCN(c2ccc(N3CCOCC3)nn2)CC1 28.3%, O=C1CC(c2ccco2)Cc2nc(N3CCc4ccccc4C3)ncc21 (stereo unspecified) -4.59%, On1c(-c2ccco2)nc2c1CCc1nonc1-2 -2.2%, Cc1nc(C)c(C(=O)Nc2ncc([N+](=O)[O-])s2)o1 -6.18%, C[C@H](CO)N1C[C@H](C)[C@@H](CN(C)CC2CCCCC2)OCCCC[C@H](C)Oc2ccc(NS(=O)(=O)c3ccccc3)cc2C1=O 7.12%, COc1ccc(-c2nc(C)c(C(C)=O)n2O)cc1OC -2.22%, C[n+]1cccc2cccc(O)c21 -2.89%, CS(=O)(=O)N1CCN(c2ccc([N+](=O)[O-])c(SCc3ccco3)c2)CC1 -5.97%, N#Cc1c(N)oc(-c2ccco2)c1-c1ccco1 -6.71%, CC(C)C(CC(=O)NCc1ccco1)c1ccco1 (stereo unspecified) -8.54%, COc1ccc2nc(-c3ccco3)c(-c3ccco3)nc2c1 -3.64%, CN(C)C(CN=C1NS(=O)(=O)c2ccccc21)c1ccco1 (stereo unspecified) -0.48%, NC(=O)C1(N2CCCCC2)CCN(c2ncc(NC(=O)c3ccc(F)cc3)cc2C(=O)O)CC1 -19.3%, CCc1nc(OCc2ccco2)c2sc3nc4c(cc3c2n1)COC(C)(C)C4 -2.36%, O=C1CC2(CCN(C(=O)Nc3ccccc3)CC2)CN1Cc1ccc(Cl)cc1 -3.18%, O=C(O)c1cc(-c2ccco2)nc2ccccc12 15.8%, O=C1NC(c2ccc(Br)cc2)Nc2sc3c(c21)CCC3 (stereo unspecified) -3.86%, COc1ccc(CNC(=O)c2nc(Nc3ccc(C)cc3)c3ccccc3n2)cc1 -5.2%, N#Cc1c2ccc(OCC(=O)NCc3ccco3)cc2n2ccccc12 0.334%, COc1ccc(N2CC3=C(N2)c2ccccc2CC3)cc1 25.5%, O=C(COC(=O)c1ccc(S(=O)(=O)NCc2ccco2)cc1)Nc1ccc(Cl)cn1 -0.897%, Cc1oc(CSCc2cc(C(=O)O)c(C)o2)cc1C(=O)O 1.21%, O=S(=O)(Nc1nc2ccccc2nc1NCc1ccco1)c1ccccc1 1.68%, COCC(=O)N1CCCC2(CCN(CCN3CCCC3)C2=O)C1 (stereo unspecified) -5.85%, O=c1/c(=C/c2ccco2)sc2nc3ccccc3n12 0.484%, O=S(=O)(c1ccc2nc(-c3ccco3)c(-c3ccco3)nc2c1)N1CCOCC1 -5.03%, Cn1cccc1CNCCCSc1ncccn1 1.41%, C[C@H](CO)N1C[C@H](C)[C@@H](CN(C)C(=O)C2CCCCC2)OCCCC[C@H](C)Oc2ccc(NS(=O)(=O)c3cn(C)cn3)cc2C1=O -7.17%, O=C(Cc1cccs1)Nc1nnc(Cc2ccccc2)s1 10.6%
